Columns and labels:
[1] = target: Angiopoietin-1 receptor (Homo sapiens) (UniProt Q02763); details: at 1 µM
[2] = target: Angiopoietin-1 receptor (Homo sapiens) (UniProt Q02763); details: at 10 µM
[3] = target: BDNF/NT-3 growth factors receptor (Homo sapiens) (UniProt Q16620); details: at 1 µM
[4] = target: BDNF/NT-3 growth factors receptor (Homo sapiens) (UniProt Q16620); details: at 10 µM
[5] = target: T1, Tyrosine-protein kinase TXK (Homo sapiens) (UniProt P42681); details: at 1 µM
T1 sequence (whole entry): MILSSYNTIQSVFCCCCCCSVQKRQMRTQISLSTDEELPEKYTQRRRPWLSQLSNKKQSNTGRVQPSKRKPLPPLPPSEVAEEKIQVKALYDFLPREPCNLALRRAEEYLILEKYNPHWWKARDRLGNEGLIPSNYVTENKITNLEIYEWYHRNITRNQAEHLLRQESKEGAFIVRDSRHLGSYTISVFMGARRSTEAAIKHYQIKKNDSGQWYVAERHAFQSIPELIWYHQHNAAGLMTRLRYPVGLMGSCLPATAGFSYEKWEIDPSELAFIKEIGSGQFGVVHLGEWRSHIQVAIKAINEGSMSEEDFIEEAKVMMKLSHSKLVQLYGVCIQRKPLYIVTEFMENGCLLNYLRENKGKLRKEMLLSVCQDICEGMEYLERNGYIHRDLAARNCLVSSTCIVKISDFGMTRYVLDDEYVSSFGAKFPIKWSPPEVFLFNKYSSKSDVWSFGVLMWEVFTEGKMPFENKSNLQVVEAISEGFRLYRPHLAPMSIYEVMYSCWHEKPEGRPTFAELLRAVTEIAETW

[6] = target: T1, Tyrosine-protein kinase TXK (Homo sapiens); details: at 10 µM
[7] = target: T2, Serine/threonine-protein kinase ULK2 (Homo sapiens) (UniProt Q8IYT8); details: at 1 µM
T2 sequence (whole entry): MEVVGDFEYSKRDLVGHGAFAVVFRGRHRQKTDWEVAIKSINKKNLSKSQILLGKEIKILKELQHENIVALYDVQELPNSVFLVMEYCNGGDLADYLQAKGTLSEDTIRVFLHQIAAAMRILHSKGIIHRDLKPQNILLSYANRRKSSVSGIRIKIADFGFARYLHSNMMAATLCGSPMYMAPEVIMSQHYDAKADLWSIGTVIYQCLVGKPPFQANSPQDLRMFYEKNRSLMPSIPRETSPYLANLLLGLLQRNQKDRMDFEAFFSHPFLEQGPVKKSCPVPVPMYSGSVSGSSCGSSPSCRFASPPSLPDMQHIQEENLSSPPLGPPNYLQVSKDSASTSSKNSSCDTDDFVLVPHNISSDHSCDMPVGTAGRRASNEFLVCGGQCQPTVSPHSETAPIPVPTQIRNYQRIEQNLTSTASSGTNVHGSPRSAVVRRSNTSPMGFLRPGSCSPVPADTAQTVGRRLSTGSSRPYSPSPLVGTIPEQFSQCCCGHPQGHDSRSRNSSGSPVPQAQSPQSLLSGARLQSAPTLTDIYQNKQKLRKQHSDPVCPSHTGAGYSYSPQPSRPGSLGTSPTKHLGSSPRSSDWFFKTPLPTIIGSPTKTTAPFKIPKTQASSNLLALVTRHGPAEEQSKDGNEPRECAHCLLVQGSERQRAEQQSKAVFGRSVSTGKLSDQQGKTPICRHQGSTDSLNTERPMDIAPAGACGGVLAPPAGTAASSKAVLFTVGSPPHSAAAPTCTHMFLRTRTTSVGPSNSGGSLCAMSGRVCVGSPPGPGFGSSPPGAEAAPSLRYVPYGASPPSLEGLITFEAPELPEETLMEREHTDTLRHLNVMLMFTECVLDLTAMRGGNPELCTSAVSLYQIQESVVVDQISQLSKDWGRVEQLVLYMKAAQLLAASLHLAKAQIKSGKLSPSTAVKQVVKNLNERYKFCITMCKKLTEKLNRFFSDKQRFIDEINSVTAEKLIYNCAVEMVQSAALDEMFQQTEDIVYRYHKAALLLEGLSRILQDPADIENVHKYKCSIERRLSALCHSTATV

[8] = target: T2, Serine/threonine-protein kinase ULK2 (Homo sapiens); details: at 10 µM
[9] = target: Serine/threonine-protein kinase VRK2 (Homo sapiens) (UniProt Q86Y07); details: at 1 µM
Serine/threonine-protein kinase VRK2 (Homo sapiens), sequence (Q86Y07 whole entry): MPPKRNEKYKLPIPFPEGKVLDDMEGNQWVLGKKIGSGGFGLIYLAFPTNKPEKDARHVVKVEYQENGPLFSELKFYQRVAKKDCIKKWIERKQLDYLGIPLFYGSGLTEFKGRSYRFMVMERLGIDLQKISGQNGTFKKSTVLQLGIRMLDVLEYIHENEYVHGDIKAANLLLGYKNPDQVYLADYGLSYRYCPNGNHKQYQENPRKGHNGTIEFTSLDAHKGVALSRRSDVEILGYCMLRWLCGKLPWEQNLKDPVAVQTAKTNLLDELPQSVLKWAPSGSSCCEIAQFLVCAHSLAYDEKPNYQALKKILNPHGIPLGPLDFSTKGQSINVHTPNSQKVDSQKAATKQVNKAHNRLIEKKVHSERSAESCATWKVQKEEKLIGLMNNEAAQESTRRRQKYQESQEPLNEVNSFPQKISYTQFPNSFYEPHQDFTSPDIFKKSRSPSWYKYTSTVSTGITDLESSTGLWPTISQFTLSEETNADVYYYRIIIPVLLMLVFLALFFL

[10] = target: Serine/threonine-protein kinase VRK2 (Homo sapiens) (UniProt Q86Y07); details: at 10 µM
[11] = target: Serine/threonine-protein kinase WNK3 (Homo sapiens) (UniProt Q9BYP7); details: at 1 µM
Serine/threonine-protein kinase WNK3 (Homo sapiens), sequence (Q9BYP7 whole entry): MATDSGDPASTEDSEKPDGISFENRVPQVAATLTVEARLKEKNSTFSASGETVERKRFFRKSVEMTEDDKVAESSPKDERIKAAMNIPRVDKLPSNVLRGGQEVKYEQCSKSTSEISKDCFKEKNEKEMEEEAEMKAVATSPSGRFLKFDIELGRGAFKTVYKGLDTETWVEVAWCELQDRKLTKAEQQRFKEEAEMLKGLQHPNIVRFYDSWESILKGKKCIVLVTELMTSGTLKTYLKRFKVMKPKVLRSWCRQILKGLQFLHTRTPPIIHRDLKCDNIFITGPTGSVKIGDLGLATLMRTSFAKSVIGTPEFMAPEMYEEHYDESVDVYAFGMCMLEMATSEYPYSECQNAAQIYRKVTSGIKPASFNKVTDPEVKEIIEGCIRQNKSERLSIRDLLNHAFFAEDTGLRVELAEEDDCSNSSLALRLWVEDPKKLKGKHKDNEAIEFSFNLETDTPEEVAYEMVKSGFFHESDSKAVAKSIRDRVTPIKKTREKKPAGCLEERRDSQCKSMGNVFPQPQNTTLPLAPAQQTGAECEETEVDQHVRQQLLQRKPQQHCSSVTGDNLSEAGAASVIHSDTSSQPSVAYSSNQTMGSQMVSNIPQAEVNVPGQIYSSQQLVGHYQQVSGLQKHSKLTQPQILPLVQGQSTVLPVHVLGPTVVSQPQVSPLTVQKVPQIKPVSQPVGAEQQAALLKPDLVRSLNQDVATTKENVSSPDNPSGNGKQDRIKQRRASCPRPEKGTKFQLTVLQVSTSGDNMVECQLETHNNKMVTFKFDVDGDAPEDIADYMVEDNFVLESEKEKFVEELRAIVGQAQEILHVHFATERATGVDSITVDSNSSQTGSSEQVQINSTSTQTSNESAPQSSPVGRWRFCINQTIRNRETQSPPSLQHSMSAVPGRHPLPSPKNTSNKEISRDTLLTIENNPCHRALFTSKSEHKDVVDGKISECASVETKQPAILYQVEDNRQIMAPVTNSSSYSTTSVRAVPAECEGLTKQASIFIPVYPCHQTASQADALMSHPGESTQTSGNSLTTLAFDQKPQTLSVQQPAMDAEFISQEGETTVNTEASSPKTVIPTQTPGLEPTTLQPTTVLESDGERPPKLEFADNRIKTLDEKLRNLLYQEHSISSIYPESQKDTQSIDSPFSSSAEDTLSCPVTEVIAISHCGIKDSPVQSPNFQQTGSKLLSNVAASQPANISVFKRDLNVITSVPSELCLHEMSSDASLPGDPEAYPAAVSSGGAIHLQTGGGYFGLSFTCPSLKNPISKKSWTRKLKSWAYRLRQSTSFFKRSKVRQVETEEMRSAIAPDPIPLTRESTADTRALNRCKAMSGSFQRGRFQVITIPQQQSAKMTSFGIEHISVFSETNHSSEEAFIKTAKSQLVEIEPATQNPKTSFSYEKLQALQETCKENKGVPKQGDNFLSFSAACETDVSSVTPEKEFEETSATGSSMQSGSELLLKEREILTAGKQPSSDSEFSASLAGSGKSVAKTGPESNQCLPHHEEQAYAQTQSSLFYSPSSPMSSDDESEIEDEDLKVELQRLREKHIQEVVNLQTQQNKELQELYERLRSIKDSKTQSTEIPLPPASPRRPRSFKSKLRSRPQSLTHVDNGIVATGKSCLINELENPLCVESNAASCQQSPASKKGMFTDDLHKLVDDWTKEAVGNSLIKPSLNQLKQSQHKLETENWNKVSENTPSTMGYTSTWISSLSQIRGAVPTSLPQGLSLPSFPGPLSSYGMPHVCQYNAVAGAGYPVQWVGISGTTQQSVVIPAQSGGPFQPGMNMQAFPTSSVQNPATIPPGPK

[12] = target: Serine/threonine-protein kinase WNK3 (Homo sapiens) (UniProt Q9BYP7); details: at 10 µM
[13] = target: T3, Tyrosine-protein kinase Tec (Homo sapiens) (UniProt P42680); details: at 1 µM
T3 sequence (whole entry): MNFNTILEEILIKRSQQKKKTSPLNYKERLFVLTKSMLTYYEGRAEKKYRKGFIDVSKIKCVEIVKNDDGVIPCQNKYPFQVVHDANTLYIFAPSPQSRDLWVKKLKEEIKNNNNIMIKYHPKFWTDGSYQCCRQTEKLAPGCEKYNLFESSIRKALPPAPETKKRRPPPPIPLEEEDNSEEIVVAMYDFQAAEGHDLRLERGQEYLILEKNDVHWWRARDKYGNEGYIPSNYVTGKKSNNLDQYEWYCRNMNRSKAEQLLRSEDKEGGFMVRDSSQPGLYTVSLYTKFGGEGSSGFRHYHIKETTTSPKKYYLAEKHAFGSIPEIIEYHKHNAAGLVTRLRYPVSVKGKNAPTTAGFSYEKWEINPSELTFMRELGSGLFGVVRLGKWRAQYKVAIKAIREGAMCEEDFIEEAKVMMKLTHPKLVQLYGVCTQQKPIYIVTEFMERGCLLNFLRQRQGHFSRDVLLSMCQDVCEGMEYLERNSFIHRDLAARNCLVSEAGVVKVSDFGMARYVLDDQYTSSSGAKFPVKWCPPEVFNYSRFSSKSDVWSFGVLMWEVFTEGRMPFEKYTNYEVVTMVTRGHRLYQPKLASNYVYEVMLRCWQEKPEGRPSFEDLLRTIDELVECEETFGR

[14] = target: T3, Tyrosine-protein kinase Tec (Homo sapiens); details: at 10 µM
[15] = target: High affinity nerve growth factor receptor (Homo sapiens) (UniProt P04629); details: at 1 µM
High affinity nerve growth factor receptor (Homo sapiens), sequence (P04629 33-796 limits assumed): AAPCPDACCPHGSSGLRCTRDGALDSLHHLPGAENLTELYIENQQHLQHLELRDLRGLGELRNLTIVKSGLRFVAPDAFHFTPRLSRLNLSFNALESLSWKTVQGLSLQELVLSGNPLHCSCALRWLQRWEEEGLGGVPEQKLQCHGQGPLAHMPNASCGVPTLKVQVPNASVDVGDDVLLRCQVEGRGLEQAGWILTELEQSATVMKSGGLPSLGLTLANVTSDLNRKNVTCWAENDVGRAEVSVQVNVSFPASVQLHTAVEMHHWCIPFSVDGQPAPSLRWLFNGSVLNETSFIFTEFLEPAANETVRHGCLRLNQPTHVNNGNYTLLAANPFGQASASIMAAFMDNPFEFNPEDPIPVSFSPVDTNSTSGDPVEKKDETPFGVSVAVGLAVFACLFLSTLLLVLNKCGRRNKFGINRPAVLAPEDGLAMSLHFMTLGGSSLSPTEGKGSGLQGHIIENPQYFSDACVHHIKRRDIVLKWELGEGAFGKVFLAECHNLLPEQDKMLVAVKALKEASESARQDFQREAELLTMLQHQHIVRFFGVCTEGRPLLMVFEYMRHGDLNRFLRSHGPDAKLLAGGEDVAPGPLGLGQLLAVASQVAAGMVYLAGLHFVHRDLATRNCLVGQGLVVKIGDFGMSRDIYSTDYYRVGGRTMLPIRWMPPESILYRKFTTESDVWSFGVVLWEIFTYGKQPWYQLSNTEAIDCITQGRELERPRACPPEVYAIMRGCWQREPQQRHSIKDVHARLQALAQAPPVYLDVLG

[16] = target: High affinity nerve growth factor receptor (Homo sapiens) (UniProt P04629); details: at 10 µM
[17] = target: T4, Serine/threonine-protein kinase ULK3 (Homo sapiens) (UniProt Q6PHR2); details: at 1 µM
T4 sequence (whole entry): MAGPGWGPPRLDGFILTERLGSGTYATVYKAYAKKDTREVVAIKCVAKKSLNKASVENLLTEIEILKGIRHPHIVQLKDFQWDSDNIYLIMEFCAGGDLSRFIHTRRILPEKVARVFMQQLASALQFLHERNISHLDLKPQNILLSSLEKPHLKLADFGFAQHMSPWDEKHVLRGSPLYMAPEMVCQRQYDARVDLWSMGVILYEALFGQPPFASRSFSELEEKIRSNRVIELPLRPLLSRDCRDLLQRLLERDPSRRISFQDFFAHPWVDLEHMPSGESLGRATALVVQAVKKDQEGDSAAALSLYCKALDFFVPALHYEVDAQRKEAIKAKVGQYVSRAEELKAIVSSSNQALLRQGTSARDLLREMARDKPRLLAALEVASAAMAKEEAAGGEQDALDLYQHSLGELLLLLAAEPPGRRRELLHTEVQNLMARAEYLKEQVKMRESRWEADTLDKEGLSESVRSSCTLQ

[18] = target: T4, Serine/threonine-protein kinase ULK3 (Homo sapiens); details: at 10 µM
[19] = target: Serine/threonine-protein kinase WNK2 (Homo sapiens) (UniProt Q9Y3S1); details: at 1 µM
[20] = target: Serine/threonine-protein kinase WNK2 (Homo sapiens) (UniProt Q9Y3S1); details: at 10 µM

Angiopoietin-1 receptor (Homo sapiens), sequence (Q02763 whole entry): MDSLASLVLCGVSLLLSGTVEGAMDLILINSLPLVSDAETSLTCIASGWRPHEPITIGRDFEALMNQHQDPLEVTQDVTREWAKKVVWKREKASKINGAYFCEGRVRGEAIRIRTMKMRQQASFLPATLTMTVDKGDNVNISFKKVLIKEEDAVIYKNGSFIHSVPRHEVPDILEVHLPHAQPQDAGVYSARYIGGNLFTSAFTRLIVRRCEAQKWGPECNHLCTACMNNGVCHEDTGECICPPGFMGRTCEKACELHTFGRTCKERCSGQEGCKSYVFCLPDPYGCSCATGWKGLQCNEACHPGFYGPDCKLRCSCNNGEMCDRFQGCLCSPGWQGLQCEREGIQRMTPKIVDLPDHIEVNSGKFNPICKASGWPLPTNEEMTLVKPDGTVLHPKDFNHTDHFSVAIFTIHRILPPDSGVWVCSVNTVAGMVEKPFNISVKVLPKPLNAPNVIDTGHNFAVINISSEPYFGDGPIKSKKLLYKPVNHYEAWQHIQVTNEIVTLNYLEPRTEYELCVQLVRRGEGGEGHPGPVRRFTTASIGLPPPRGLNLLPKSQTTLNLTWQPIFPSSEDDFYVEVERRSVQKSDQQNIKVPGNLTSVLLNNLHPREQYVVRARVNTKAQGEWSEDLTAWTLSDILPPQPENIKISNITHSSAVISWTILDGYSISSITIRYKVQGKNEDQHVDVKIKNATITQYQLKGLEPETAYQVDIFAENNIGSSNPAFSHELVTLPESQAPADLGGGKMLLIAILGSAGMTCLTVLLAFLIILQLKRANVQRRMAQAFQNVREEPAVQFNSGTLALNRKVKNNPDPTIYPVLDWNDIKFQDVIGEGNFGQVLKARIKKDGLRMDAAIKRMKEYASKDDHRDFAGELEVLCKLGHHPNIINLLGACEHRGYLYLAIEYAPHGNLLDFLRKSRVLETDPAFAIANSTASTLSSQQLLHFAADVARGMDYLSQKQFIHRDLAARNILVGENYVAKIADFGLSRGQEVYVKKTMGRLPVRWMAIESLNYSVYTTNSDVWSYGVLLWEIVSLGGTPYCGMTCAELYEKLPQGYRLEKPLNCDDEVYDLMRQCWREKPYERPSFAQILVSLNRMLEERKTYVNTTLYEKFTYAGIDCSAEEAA
BDNF/NT-3 growth factors receptor (Homo sapiens), sequence (Q16620 32-822 limits assumed): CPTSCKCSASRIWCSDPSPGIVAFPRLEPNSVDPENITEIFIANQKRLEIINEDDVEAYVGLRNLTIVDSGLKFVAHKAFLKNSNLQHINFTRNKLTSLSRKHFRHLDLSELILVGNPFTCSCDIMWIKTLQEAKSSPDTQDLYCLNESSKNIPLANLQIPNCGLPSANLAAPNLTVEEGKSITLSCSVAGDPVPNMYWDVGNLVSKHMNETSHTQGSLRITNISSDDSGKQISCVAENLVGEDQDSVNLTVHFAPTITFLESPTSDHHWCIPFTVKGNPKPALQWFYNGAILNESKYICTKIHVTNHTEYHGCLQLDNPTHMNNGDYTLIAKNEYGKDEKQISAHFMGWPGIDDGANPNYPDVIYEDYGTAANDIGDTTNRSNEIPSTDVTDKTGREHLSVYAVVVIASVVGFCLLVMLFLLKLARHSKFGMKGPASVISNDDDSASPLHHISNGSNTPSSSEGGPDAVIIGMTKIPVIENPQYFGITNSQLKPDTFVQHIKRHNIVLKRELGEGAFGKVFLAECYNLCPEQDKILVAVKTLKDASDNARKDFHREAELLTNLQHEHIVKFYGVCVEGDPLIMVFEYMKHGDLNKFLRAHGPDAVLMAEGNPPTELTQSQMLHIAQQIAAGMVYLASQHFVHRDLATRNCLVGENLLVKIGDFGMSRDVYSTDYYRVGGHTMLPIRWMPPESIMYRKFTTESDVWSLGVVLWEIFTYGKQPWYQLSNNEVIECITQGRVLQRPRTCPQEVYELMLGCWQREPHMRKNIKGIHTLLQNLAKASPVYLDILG

Row | SMILES | residual activity [1] [%] | residual activity [2] [%] | residual activity [3] [%] | residual activity [4] [%] | residual activity [5] [%] | residual activity [6] [%] | residual activity [7] [%] | residual activity [8] [%] | residual activity [9] | residual activity [10] [%] | residual activity [11] | residual activity [12] [%] | residual activity [13] [%] | residual activity [14] [%] | residual activity [15] [%] | residual activity [16] [%] | residual activity [17] [%] | residual activity [18] [%] | residual activity [19] | residual activity [20] [%]
1 | O=C1c2ccccc2-c2nc3nnnn3nc21 | 75 | 20 | 123 | 119 | 103 | 73 | 110 | 103 | 116% (inactive) | 102 | 115% (inactive) | 103 |  |  |  |  |  |  |  | 
2 | O=[N+]([O-])/C=C/c1ccc2c(c1)OCO2 | 80 | 60 | 120 | 119 | 76 | 77 | 102 | 92 | 101% (inactive) | 91 | 88% (inactive) | 94 | 89 | 90 | 94 | 116 | 111 | 91 | 109% (inactive) | 88
3 | COc1ccc2c(c[n+](C)c3c4cc5c(cc4ccc23)OCO5)c1OC | 12 | 3 |  | 81 | 94 | 59 |  | 94 | 110% (inactive) | 91 |  | 84 | 86 | 66 |  |  |  | 96 |  | 76
4 | CC(C)(C)c1cc(C=C(C#N)C#N)cc(Br)c1O | 114 | 101 | 117 | 134 | 112 | 104 | 113 | 112 | 101% (inactive) | 105 | 111% (inactive) | 105 |  | 103 |  |  | 110 | 99 | 114% (inactive) | 114
5 | COc1ccc2c(c1)/C(=C/c1cnc[nH]1)C(=O)N2 |  | 71 |  |  | 77 | 46 | 81 | 23 |  | 66 |  | 96 |  | 70 | 3 | 0 | 80 | 23 |  | 
6 | O=c1[nH]c2ccccc2n1C1CCN(Cc2ccc(-c3nc4cc5[nH]cnc5cc4nc3-c3ccccc3)cc2)CC1 | 86 | 37 | 75 | 70 | 102 | 94 | 108 | 106 | 109% (inactive) | 93 | 116% (inactive) | 85 | 95 | 38 | 86 | 56 | 100 | 95 | 117% (inactive) | 83
7 | CN[C@@H]1C[C@H]2O[C@@](C)([C@@H]1OC)n1c3ccccc3c3c4c(c5c6ccccc6n2c5c31)C(=O)NC4 |  |  | 29 | -12 |  |  | 2 | 0 | 108% (inactive) | 90 | 88% (inactive) |  |  |  |  |  |  |  | 92% (inactive) | 30
8 | COC(=O)[C@@]1(O)C[C@H]2O[C@]1(C)n1c3ccccc3c3c4c(c5c6ccccc6n2c5c31)C(=O)NC4 | 20 | 3 | 0 | 0 | 35 | 5 | 7 | 0 | 100% (inactive) | 101 | 70% (inactive) | 8 | 3 | 2 |  |  | 0 | 1 | 63% (inactive) | 12
9 | O=C1Nc2ccc3ncsc3c2/C1=C/c1c[nH]cn1 | 67 | 22 | 19 | -11 | 82 | 30 | 37 | 6 | 75% (inactive) | 26 | 84% (inactive) | 67 | 91 | 42 | 3 | -1 | 42 | 7 | 89% (inactive) | 57
